HCMV inh = qHTS Assay for inhibitors of the human cytomegalovirus (HCMV) | HFF cells, HCMV-luciferase reporter, 72 h; stronger effect = lower value | activity change, negative = inhibition, % at 57.5 µM | 4.5% of 410,000 active | AID 1259415, 2018; in the data active = activity change below about -60%; inconclusive = no clear call, values can overlap the other calls; inactive = above about -39%; note: % is set by controls: 0 for no effect and ±100 for the full control effect
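After 16 h attachment at 37C, HFF cells received test compound and HCMV-luciferase (1 PFU/cell); reporter luminescence read 72 h later, data normalized against buffer-only and known inhibitor Salinomycin.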
Cycloheximide cs = Cycloheximide Counterscreen for Small Molecule Inhibitors of Shiga Toxin; cell reporter, cycloheximide protein synthesis inhibition counterscreen; max response, %; 12% of 300,000 active; AID 2314, 2010; in the data active = max response mostly above about 13%, no sharp cut-off; inactive = mostly below about 14%; note: read at 38.3 µM for the half of the compounds with a filed dose; 0% is about no effect
Pf growth 48h = Primary qHTS for delayed death inhibitors of the malarial parasite plastid, 48 hour incubation | Potency, µM (highest dose often 28.7 µM), for inactives: at the top dose activity change, negative = inhibition, hits mostly inhibitors | AID 504832, 2011 | 5.9% of 310,000 active | P. falciparum luciferase growth in erythrocytes, 48 h; note: potency is the fitted concentration of half-maximal effect; % is set by controls: 0 for no effect and ±100 for the full control effect
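In quantitative HTS format, infected erythrocytes bearing luciferase-reporter parasites were treated for a single generation at 37 C. Luminescence after adding detection reagent served as the growth measure.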
Shiga inhibitor = A qHTS for Small Molecule Inhibitors of Shiga Toxin; AID 2315, 2010; inhibition, % at 38.7 µM; Vero cells, Shiga toxin protein synthesis inhibition reporter; 9.2% of 290,000 active; in the data active = inhibition mostly above about 28%, no sharp cut-off; inactive = mostly below about 43%; note: 0% is about no effect
Pf growth 96h = Primary qHTS for delayed death inhibitors of the malarial parasite plastid, 96 hour incubation | P. falciparum luciferase reporter growth, 96 h | Potency, µM (highest dose often 28.7 µM), for the others: top-dose activity change, negative = inhibition, usual class: inhibitors | 6.9% of 320,000 active | AID 504834, 2011; note: potency is the fitted concentration of half-maximal effect; % is set by controls: 0 for no effect and ±100 for the full control effect
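Compounds incubated with erythrocytes infected by luciferase-expressing P. falciparum (2% hematocrit, 0.05% parasitemia final) for 96 hours, 37 C in 5% CO2. Growth inhibition scored as decreased luciferase luminescence.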
HCV inh = qHTS Assay for Inhibitors of Hepatitis C Virus (HCV); AID 651820, 2012; 3.4% of 340,000 active; Potency, µM (highest dose often 41.8 µM), without a hit: at the top dose activity change, negative = inhibition, usual class: inhibitors; Huh7.5.1 HCVcc-Cre infection, luciferase reporter, 44 h; note: potency is the fitted concentration of half-maximal effect; % is set by controls: 0 for no effect and ±100 for the full control effect
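Infectious HCVcc-Cre (~0.5 moi) was added to cells just after compound, with cells seeded 4 h earlier at 1,000 per well. Luciferase activity after 44 h culture reported infection; substrate was incubated 15 min at room temperature before reading.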
The depositor's hits bear a star; [ ] = remark or other dose. Compounds with a hit are over-represented: about 21% of the library has one in this group of screens. Unless noted, calls come from the whole dose curve; as a rule, active = well fitted inhibition curve with a large enough effect; inconclusive = small, poorly fitted or top-dose-only effect, or another doubt; inactive = no such curve, though single readings can be large or run the other way.

For CC(C)c1nnc(NC(=O)C2CCN(S(=O)(=O)c3ccc(-n4cnnn4)cc3)CC2)s1 the results were HCMV inh 10, Cycloheximide cs 3, Pf growth 48h -2%, Shiga inhibitor -11, Pf growth 96h inconclusive and HCV inh inconclusive.
For CCCc1cc(=O)[nH]c2nnc(SCC(=O)NCc3ccc4c(c3)OCO4)n12 the results were HCMV inh -18, Pf growth 48h -62%, Pf growth 96h -92% and HCV inh 20%.
O=C(Nc1nc2c(ccc3ccccc32)s1)c1ccco1 was read as HCMV inh 83, Cycloheximide cs 47*, Pf growth 48h 3%, Shiga inhibitor 102*, Pf growth 96h inconclusive and HCV inh 25µM*.
CN1CCS/C1=C/C=C1/SC(=S)N(Cc2ccccc2)C1=O was read as HCMV inh -19, Cycloheximide cs 26*, Pf growth 48h inconclusive, Shiga inhibitor 13, Pf growth 96h -9% and HCV inh -3%.
`O=C(CSc1nc2ccccc2c(=O)n1Cc1ccco1)N1CCCCCC1` gave HCMV inh inconclusive, Cycloheximide cs 17*, Pf growth 48h 5.2µM*, Shiga inhibitor 20, Pf growth 96h 31% and HCV inh 11µM*.
Screening CCOCCCNC(=O)Cn1ncc2c([nH]c3ccc(C)cc32)c1=O returned HCMV inh 31.
CCNC(=O)NCc1c(C)c(C)n(Cc2ccccc2)c1-n1cccc1 was read as HCMV inh inconclusive, Cycloheximide cs -3, Pf growth 48h inconclusive, Shiga inhibitor -6, Pf growth 96h -5% and HCV inh inconclusive.
Screening Cc1cc(C)c(C(=O)Cn2nc(C(=O)O)c3ccccc3c2=O)cc1C returned HCMV inh 0, Cycloheximide cs 7, Pf growth 48h 19%, Shiga inhibitor 50, Pf growth 96h 2% and HCV inh 6%.
For Cc1ccccc1SC1CCN(C(=O)C2CCC(=O)N(C3CC3)C2)CC1 (stereo not drawn) the results were HCMV inh -2, Cycloheximide cs 3, Pf growth 48h -18%, Shiga inhibitor 7, Pf growth 96h 0% and HCV inh -10%.
CC(=O)Nc1ccc(NC2CCCCC2NS(=O)(=O)c2ccccc2)cc1 (stereo not drawn) was read as HCMV inh 23, Cycloheximide cs -2, Pf growth 48h -5%, Shiga inhibitor -3, Pf growth 96h 8.3µM* and HCV inh 20%.
Screening COc1ccc(-n2ncc(C(=O)NCc3ccc4c(c3)OCO4)c2C2CCN(C(=O)OC(C)(C)C)CC2)cc1 returned HCMV inh 0.
Screening O=C(OCCOCCO)c1ccccc1Nc1cccc(C(F)(F)F)c1 returned Pf growth 48h 5%[12.8 µM] and Pf growth 96h 1%[12.8 µM].
Cc1ccc2ncc(C(=O)N3CCN(c4ccccc4F)CC3)c(=O)n2c1 was read as HCMV inh 13.
For Cc1ccc(C)c(NC(=O)CCC(=O)N/N=C/c2cc([N+](=O)[O-])ccc2O)c1 the results were HCMV inh 5, Cycloheximide cs -2, Pf growth 48h -9%, Shiga inhibitor -6, Pf growth 96h -19% and HCV inh 0%.
For Cc1c(/C=N/NC(=O)c2cccnc2)c2ccccc2n1Cc1ccccc1 the results were HCMV inh -62*, Cycloheximide cs 18, Pf growth 48h inconclusive, Shiga inhibitor 17, Pf growth 96h -25% and HCV inh 11µM*.
C=C(C)CNC(=O)CCc1nnc(Cc2cccc(C(F)(F)F)c2)o1 was read as HCMV inh 34, Cycloheximide cs 44*, Pf growth 48h 17%, Shiga inhibitor 123*, Pf growth 96h -1% and HCV inh 2%.
Screening CCOC(=O)C1C(C(=O)OC)=C(c2ccc(F)cc2)c2ccc(OC)cc2N1S(=O)(=O)C(F)(F)F (stereo not drawn) returned Cycloheximide cs 6 and Shiga inhibitor 28.
For CCOC(=O)C1CCN(C(=O)Cn2c(=O)c3cccn3c3cccnc32)CC1 the results were HCMV inh 0, Cycloheximide cs -4, Pf growth 48h -2%, Shiga inhibitor -14, Pf growth 96h 22% and HCV inh 11µM*.
For CN(C1CCCCC1)S(=O)(=O)c1ccc2c(c1)c(=O)c(C(=O)NCc1ccc(Cl)cc1)cn2C the results were HCMV inh 8.
Cc1cc(N/N=C/c2ccc(N(C)C)cc2)c2ccccc2n1 was read as HCMV inh 1, Cycloheximide cs 9, Pf growth 48h 24%, Shiga inhibitor 17, Pf growth 96h 44% and HCV inh inconclusive.
O=C(N/N=C/c1ccncc1)c1cccs1 was read as Cycloheximide cs 52*, Shiga inhibitor 91*, Pf growth 96h inconclusive and HCV inh 15%.
`O=c1c(-c2ccnn2-c2ccc(F)cc2)cnc2n1CCS2` gave HCMV inh 22, Cycloheximide cs -1, Pf growth 48h 15%, Shiga inhibitor -28 and HCV inh 9%.
For COc1ccc(S(=O)(=O)N2CCC(C(=O)NC3CC3)CC2)cc1C the results were HCMV inh 17, Cycloheximide cs 8, Pf growth 48h inconclusive, Shiga inhibitor -2, Pf growth 96h 3.3µM* and HCV inh 19%.
COc1ccc(C(CNC(=O)c2cccc(NS(=O)(=O)c3ccccc3)c2)N2CCCC2)cc1 (stereo not drawn) was read as HCMV inh 58 and HCV inh -22%.
`Cc1ccc(NC(=O)CSc2ccccc2)cc1S(=O)(=O)N1CCCCC1` gave HCMV inh inconclusive, Pf growth 48h inconclusive, Pf growth 96h inconclusive and HCV inh 13µM*.
For COC(=O)C1=CN(c2cccc(C)c2)C=C(C(=O)OC)C1c1cc(OC)c(O)c([N+](=O)[O-])c1 the results were HCMV inh 118, Cycloheximide cs 5, Pf growth 48h 8.3µM*, Shiga inhibitor -14, Pf growth 96h inconclusive and HCV inh 3%.
Screening COC(=O)c1ccccc1N/C=C/C(=O)c1ccc(Br)cc1 returned HCMV inh 71, Cycloheximide cs 43*, Pf growth 48h 74%, Shiga inhibitor 27*, Pf growth 96h inconclusive and HCV inh 0%.
Screening N#CCc1nn(-c2ccc(F)cc2)c(N)c1C#N returned HCMV inh -61*, Cycloheximide cs -1, Pf growth 48h 16%, Shiga inhibitor -3, Pf growth 96h 16% and HCV inh 5%.

High-throughput results from PubChem BioAssay.
